The source of these data is PubChem BioAssay (NCATS).

For one experiment, the system named is MCC-26. Put plainly: qHTS assay to identify novel small-molecules to repurpose for Merkel cell carcinoma treatment (AID 1296009). Further: nearly all actives have a fitted effect of over 60% in size. Further: potency means the concentration at half of the fitted maximal effect. The note with it: MCC and control cell lines, CellTiter-Glo viability, 72 h; series mostly up to 46 µM. Put shortly:
(§1)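 CellTiter-Glo luminescence after 72 hr compound exposure at 37 degree celsius gave cell viability. Libraries NPC and MIPE were run as 8- and 11-point dose responses; RLUs normalized to DMSO (negative) and no-cell (cytotoxicity) controls.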
On the technique in general: Quantitative high-throughput screening tests each substance at several concentrations.

Another experiment has as its system MKL-1. Described as above. The note with it: MCC and control cell lines, CellTiter-Glo viability, 72 h; series mostly up to 46 µM. In a few lines:
as §1

The test system of another experiment is MKL-2. The experiment is described as above. The following applies: MCC and control cell lines, CellTiter-Glo viability, 72 h; series mostly up to 46 µM. In a few lines: as §1
In general terms: ATP-based viability assays read luminescence as a measure of living cells.

The next experiment has as its system UISO. The experiment is described as above. The note with it: MCC and control cell lines, CellTiter-Glo viability, 72 h; series mostly up to 46 µM. Put shortly: as §1
The test system of another experiment is WaGa. The experiment is described as above. The following applies: MCC and control cell lines, CellTiter-Glo viability, 72 h; series mostly up to 46 µM. In a few lines: as §1
In another experiment the test system is C33A. As to the kind of experiment: Primary qHTS to identify gynecologic anti-cancer compounds using libraries of approved drugs and bioactive compounds (AID 1345084). Further: nearly all actives have a fitted effect of over 55% in size. Further: potency means the concentration at half of the fitted maximal effect. The following applies: Gynecologic cancer cell panel viability, ATPlite luminescence, 48 h; series mostly up to 57.5 µM. Put shortly:
(§2)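 In this quantitative HTS, cell killing is estimated from loss of ATP-dependent luciferase light. Cells see five compound concentrations over a 48 h exposure.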

The next experiment deals with CAOV3. The experiment is described as above. The following applies: Gynecologic cancer cell panel viability, ATPlite luminescence, 48 h; series mostly up to 57.5 µM. In a few lines: as §2
For a further experiment, the system named is CASKI. The description is as above. The note with it: Gynecologic cancer cell panel viability, ATPlite luminescence, 48 h; series mostly up to 57.5 µM. Put shortly: as §2
In another experiment the test system is Es-2. The experiment is described as above. The note with it: Gynecologic cancer cell panel viability, ATPlite luminescence, 48 h; series mostly up to 57.5 µM. In a few lines: as §2
The next experiment has as its system HeLa. The description is as above. The note with it: Gynecologic cancer cell panel viability, ATPlite luminescence, 48 h; series mostly up to 57.5 µM. Put shortly: as §2
For the next experiment, the system named is Hek293T. Described as above. The following applies: Gynecologic cancer cell panel viability, ATPlite luminescence, 48 h, control line for the selectivity index; series mostly up to 57.5 µM. Put shortly:
as §2

The subject of a further experiment is JEG-3. The experiment is described as above. The following applies: Gynecologic cancer cell panel viability, ATPlite luminescence, 48 h; series mostly up to 57.5 µM. Put shortly: as §2
For another experiment, the system named is OV90. The experiment is described as above. The note with it: Gynecologic cancer cell panel viability, ATPlite luminescence, 48 h; series mostly up to 57.5 µM. In a few lines: as §2
The test system of a further experiment is PA-1. The experiment is described as above. The following applies: Gynecologic cancer cell panel viability, ATPlite luminescence, 48 h; series mostly up to 57.5 µM. In a few lines:
as §2

Another experiment deals with Tov-21-G. The experiment is described as above. The note with it: Gynecologic cancer cell panel viability, ATPlite luminescence, 48 h; series mostly up to 57.5 µM. In a few lines:
as §2

The next experiment relates to Tov112D. The experiment is described as above. The note with it: Gynecologic cancer cell panel viability, ATPlite luminescence, 48 h; series mostly up to 57.5 µM. Put shortly:
as §2

A short description of experiment [1]: Drug repurposing screens with cells derived from glioblastoma tumor samples (AID 1345199). Further: nearly all actives have a fitted effect of over 40% in size. The note with it: GBM patient neurospheres viability, ATP luminescence, 48 h. Put shortly: (§3)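 Primary testing used CD133+ neurospheres from four GBM patients, seven concentrations, 48 h exposure and ATP-based viability; confirmation added three slower-growing patient lines.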

Another experiment relates to astro. The description is as above. The note with it: viability, ATP luminescence, 48 h; series mostly up to 45.9 µM. In a few lines:
as §3

For another experiment, the system named is SKOV3. As to the kind of experiment: Primary qHTS to identify gynecologic anti-cancer compounds using libraries of approved drugs and bioactive compounds (AID 1345084). Further: nearly all actives have a fitted effect of over 55% in size. Further: potency means the concentration at half of the fitted maximal effect. The following applies: Gynecologic cancer cell panel viability, ATPlite luminescence, 48 h; series mostly up to 57.5 µM. Put shortly:
as §2

Where “and” joins values, the source holds several entries; their conditions need not be identical. Equal entries are not always repeated. Records with an inconclusive call do not appear. The source holds several records for some structures; these can differ, active in one and inactive in another. Calls of active or inactive are those of the source. The call rests on the fitted dose curve; in most records, active means well fitted curve in the direction sought with a large enough effect; inconclusive means small, poorly fitted or top-dose-only effect, or another doubt; inactive means no such curve, though single readings can be large; an effect the other way counts as inactive or inconclusive.
On the % scale 0 is the no-effect control and ±100 the full control effect.

For the compound `Nc1ccc(S(=O)(=O)Nc2ccnn2-c2ccccc2)cc1`, the Potency result in the experiment with MCC-26, in the experiment on MKL-1, in the experiment with MKL-2, with UISO, with WaGa and with C33A was “inactive” throughout. Moreover, the Potency result in the experiment with CAOV3, with CASKI, in the experiment on Es-2, with HeLa, in the experiment on Hek293T and with JEG-3 was “inactive” each time. For the same compound, the Potency entry with OV90, with PA-1, with Tov-21-G, with Tov112D and in the experiment on astro was “inactive” each time. Besides, the activity, negative = cell killing is -5.82% (inactive) in experiment [1] (at 20 µM (top of the series), tumour line C); -5.49% (inactive) in [1] (at 21.2 µM (top of the series), tumour line B); -1.62% (inactive) in experiment [1] (at 21.2 µM (top of the series), tumour line D); -21.3% (inactive) in [1] (at 21.3 µM (top of the series), tumour line A).

For `CS(=O)(=O)c1ccc(C(=O)Nc2ccc(Cl)c(-c3ccccn3)c2)c(Cl)c1`, the Potency entry in the experiment with MCC-26, in the experiment on MKL-1, in the experiment on MKL-2, in the experiment with UISO, in the experiment with WaGa and in the experiment with CAOV3 was “inactive” in each case. The Potency entry in the experiment on CASKI, in the experiment with Es-2, with HeLa, with Hek293T, with JEG-3 and in the experiment with OV90 was “inactive” in each case. Further, the Potency entry in the experiment on PA-1, with SKOV3, with Tov-21-G and in the experiment on Tov112D was “inactive” throughout.

Consider `COc1cccc2cc(-c3nc(C4CCC(C(=O)O)CC4)n4ncnc(N)c34)[nH]c12` (configuration not stated), for which the Potency entry with MCC-26, with MKL-1, in the experiment with MKL-2, in the experiment on HeLa and in the experiment on JEG-3 was “inactive” in each case. Also, the Potency was 7.94 µM (active) in the experiment with C33A; 7.08 µM (active) in the experiment with Es-2; 7.94 µM (active) in the experiment with OV90; 3.16 µM (active) in the experiment with PA-1; 11.2 µM (active) with SKOV3; 3.55 µM (active) in the experiment on Tov-21-G.

With `Cc1ccc(-n2nc(C(C)(C)C)cc2NC(=O)Nc2ccc(OCCN3CCOCC3)c3ccccc23)cc1`, the Potency entry with MCC-26, in the experiment with WaGa, with C33A, in the experiment with CASKI, in the experiment with Es-2 and in the experiment with HeLa was “inactive” each time. In addition, the Potency entry with Hek293T, in the experiment with JEG-3, in the experiment on OV90, with PA-1, with SKOV3 and with Tov-21-G was “inactive” in each case. Further, the Potency entry in the experiment on Tov112D is “inactive”. The Potency entry in the experiment on MKL-1 is “inactive and 23.7 µM (active)”; in the experiment on MKL-2 it was 18.8 µM (active). In addition, the activity, negative = cell killing was 12.9% (inactive) in experiment [1] (at 45.9 µM (top of the series), tumour line B); -19.4% (inactive) in [1] (at 45.9 µM (top of the series), tumour line D); -25.6% (inactive) in experiment [1] (at 46.1 µM (top of the series), tumour line C).

On to `COc1nc(-c2ccc3c(c2)OCO3)n(-c2ccc(NC(=O)CSc3ccccc3)cc2)n1`, for which the Potency result in the experiment with MCC-26, in the experiment on MKL-1, with MKL-2, with UISO, in the experiment on WaGa and with C33A was “inactive” throughout. In addition, the Potency entry in the experiment on CAOV3, in the experiment with CASKI, with Es-2, in the experiment with Hek293T, with JEG-3 and with OV90 was “inactive” in each case. In addition, the Potency result in the experiment on PA-1, in the experiment with SKOV3, in the experiment on Tov-21-G and with Tov112D was “inactive” each time.

As for `CC1(C)Cc2c(-c3ccccc3)c(-c3ccc(Cl)cc3)c(CC(=O)O)n2C1`, the Potency result in the experiment with MCC-26, in the experiment on MKL-1, in the experiment on MKL-2, with UISO, in the experiment on WaGa and in the experiment on C33A was “inactive” each time. Besides, the Potency result in the experiment with CAOV3, with CASKI, in the experiment with Es-2, with HeLa, with JEG-3 and in the experiment on OV90 was “inactive” throughout. For the same compound, the Potency result in the experiment with PA-1, in the experiment on SKOV3 and with Tov112D was “inactive” throughout.

In the case of `C[C@H](NC(=O)Cc1cc(F)cc(F)c1)C(=O)N[C@@H]1C(=O)N(C)c2ccccc2-c2ccccc21`, the Potency entry in the experiment on MCC-26, with MKL-1, with UISO, in the experiment on C33A, in the experiment on CAOV3 and with CASKI was “inactive” in each case. The Potency result with Es-2, in the experiment on HeLa, in the experiment on Hek293T, with JEG-3, in the experiment with OV90 and with PA-1 was “inactive” in each case. In addition, the Potency result in the experiment on SKOV3, in the experiment with Tov-21-G and with Tov112D was “inactive” each time.
